From PubChem BioAssay (NCI) come the findings set out here.

Compounds without any hit were thinned out: in the full panel of roughly 83,000, 20% have a hit.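 Plates (96-well) were seeded with cells, treated with compound at one concentration, and incubated for 48 hours before percent growth was determined.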 Values without a mark were called inactive. Calls of active or inactive are those of the source. How the source made its calls: active means growth percent below 10; inactive means the rest.

Among the test systems are HCT-15 colon; HT29 colon; SNB-75 CNS; SNB-19 CNS; U251 CNS; PC-3 prostate; SK-MEL-5 melanoma; UACC-62 melanoma; LOX IMVI melanoma; SK-MEL-28 melanoma; SK-MEL-2 melanoma; EKVX NSCLC; SN12C renal; UO-31 renal; TK-10 renal; ACHN renal; CAKI-1 renal; A498 renal; CCRF-CEM leukemia; MOLT-4 leukemia.
Experiment in all cases: NCI-60 one-dose screen, 48 h (100 = growth as untreated, 0 = no growth, -100 = all killed)
Details in all cases: 10 µM unless noted

With `O=C(O)c1cn(C2CC2)c2cc(N3CCN(C(=O)N/N=C/c4ccccc4)CC3)c(F)cc2c1=O`, the growth with HCT-15 colon is 98.4%; in the test with HT29 colon, 96.9%; with SNB-75 CNS, 98.9%; in the test with SNB-19 CNS it was 94.7%; in the test with U251 CNS it was 101%; in the test with PC-3 prostate, 96%. Moreover, the growth was 94.9% in the test with SK-MEL-5 melanoma; 95.3% in the test with UACC-62 melanoma; 80.7% in the test with LOX IMVI melanoma; 108% in the test on SK-MEL-28 melanoma; 98.7% with SK-MEL-2 melanoma; 101% in the test on EKVX NSCLC. The growth in the test on SN12C renal is 112%; in the test with UO-31 renal it was 74%; in the test with TK-10 renal it was 96.5%; with ACHN renal it was 101%; in the test with CAKI-1 renal, 93.3%; with A498 renal, 109%. Besides, the growth was 96.9% in the test on CCRF-CEM leukemia and 85.4% in the test on MOLT-4 leukemia.
Turning to `CN1CCN(c2ccc3c(c2)nc(NNC(=O)c2cnccn2)c2cccn23)CC1`, the growth was 23.9% with HCT-15 colon; 28.6% with HT29 colon; 66.7% with SNB-75 CNS; 34.9% in the test with SNB-19 CNS; 32.2% in the test with U251 CNS; 47.3% in the test with PC-3 prostate. Further, the growth with SK-MEL-5 melanoma is 31.2%; in the test on UACC-62 melanoma, 12.9%; with LOX IMVI melanoma, 10.3%; with SK-MEL-28 melanoma, 24.8%; with SK-MEL-2 melanoma, 64.8%; with EKVX NSCLC it was 30.1%. Further, the growth in the test with SN12C renal was 27.6%; in the test on UO-31 renal it was 3.3% (active); with TK-10 renal, 44.8%; in the test with ACHN renal, 8.28% (active); with CAKI-1 renal, 22.5%; with A498 renal it was 31.4%. Moreover, the values for the growth in the test on CCRF-CEM leukemia and with MOLT-4 leukemia were 11.4% and 13.9%, respectively.
As for `Cn1c(O)c(C(/C=C/c2ccccc2)=Nc2ccccc2N)c(=O)n(C)c1=O`, the growth in the test with HCT-15 colon is 91.5%; in the test on HT29 colon, 72.1%; in the test on SNB-75 CNS, 90.7%; in the test on SNB-19 CNS it was 101%; in the test with U251 CNS, 101%; in the test on PC-3 prostate, 77.7%. The growth with SK-MEL-5 melanoma is 75.4%; with UACC-62 melanoma, 76.1%; in the test on LOX IMVI melanoma, 90.3%; in the test on SK-MEL-28 melanoma, 120%; in the test with SK-MEL-2 melanoma, 129%; with EKVX NSCLC, 82%. The growth in the test with SN12C renal is 96.1%; with UO-31 renal, 83.4%; with TK-10 renal, 134%; in the test with ACHN renal it was 99.3%; with CAKI-1 renal, 102%; in the test on A498 renal it was 130%. The figures for the growth in the test with CCRF-CEM leukemia and in the test on MOLT-4 leukemia were 67.3% and -43.5% (active), respectively.
As for `COc1ccc(NC(=O)c2ccc(C(=O)Nc3ccc(OC)cc3OC)cc2)c(OC)c1`, the growth was 81.4% with HCT-15 colon; 90% with HT29 colon; -39.3% (active) in the test on SNB-75 CNS; 50.9% with SNB-19 CNS; 46.3% in the test with U251 CNS; 75.9% in the test with PC-3 prostate. Besides, the growth in the test on SK-MEL-5 melanoma is 96.7%; with UACC-62 melanoma, 73.8%; in the test on LOX IMVI melanoma, 71.8%; with SK-MEL-28 melanoma it was 101%; in the test with SK-MEL-2 melanoma it was 80.4%; in the test on EKVX NSCLC, 73.7%. Also, the growth with SN12C renal was 65%; in the test with UO-31 renal, 52.4%; in the test on TK-10 renal it was 69.7%; with ACHN renal it was 71.9%; in the test on CAKI-1 renal, 68.1%; in the test on A498 renal, 58.6%. For the same compound, the figures for the growth in the test on CCRF-CEM leukemia and in the test with MOLT-4 leukemia were 90% and 94.3%, respectively.
As to `COc1cc2c(c(OC)c1OC)C(=O)CC(c1cccc(NC(=O)c3ccccc3Br)c1)O2` (stereo not given), the growth in the test with HCT-15 colon was 88.6%; in the test on HT29 colon, 97.1%; with SNB-75 CNS, 93.3%; in the test with SNB-19 CNS, 95.5%; in the test on U251 CNS, 91.5%; in the test on PC-3 prostate, 77.9%. For the same compound, the growth in the test on SK-MEL-5 melanoma was 86.1%; in the test on UACC-62 melanoma, 72.2%; in the test on LOX IMVI melanoma, 93.4%; in the test with SK-MEL-28 melanoma, 111%; in the test with SK-MEL-2 melanoma, 75.8%; in the test with EKVX NSCLC, 102%. The growth is 91.5% in the test with SN12C renal; 77.3% in the test with UO-31 renal; 97.1% in the test on TK-10 renal; 93% in the test with ACHN renal; 109% with CAKI-1 renal; 75.9% with A498 renal. Moreover, the growth in the test with CCRF-CEM leukemia is 73.1%; with MOLT-4 leukemia, 69.6%.
With `Nc1c(C(=O)Nc2ccncc2)sc2nc3c(cc12)CCCCC3`, the growth in the test on HCT-15 colon is 64%; with HT29 colon, 52.9%; in the test on SNB-75 CNS it was 93.5%; in the test with SNB-19 CNS it was 95.9%; with U251 CNS it was 83.7%; with PC-3 prostate it was 83.8%. The growth in the test with SK-MEL-5 melanoma is -0.0144% (active); in the test on UACC-62 melanoma, 80.7%; in the test on LOX IMVI melanoma it was 84%; with SK-MEL-28 melanoma, 82.5%; with SK-MEL-2 melanoma, 93.7%; in the test on EKVX NSCLC, 74.2%. Moreover, the growth with SN12C renal is 78.9%; in the test on UO-31 renal, 66.6%; with TK-10 renal, 85.9%; with ACHN renal, 88.6%; in the test on CAKI-1 renal, 81.6%; in the test with A498 renal, 74.5%. Further, the growth in the test with CCRF-CEM leukemia was 54.4%; with MOLT-4 leukemia, 40.3%.
Take `N#CC(C#N)N=Nc1ccc(Cl)cc1Cl`: the growth with HCT-15 colon is 85%; in the test on HT29 colon, 81.8%; in the test on SNB-75 CNS it was 89.3%; with SNB-19 CNS it was 102%; in the test on U251 CNS, 106%; in the test on PC-3 prostate, 78.7%. The growth in the test with SK-MEL-5 melanoma is 99.8%; with UACC-62 melanoma it was 69.6%; in the test with LOX IMVI melanoma, 94.8%; in the test with SK-MEL-28 melanoma, 70.3%; with SK-MEL-2 melanoma it was 99.9%; in the test on EKVX NSCLC, 99.3%. For the same compound, the growth was 82.9% with SN12C renal; 57.8% with UO-31 renal; 90.8% in the test with TK-10 renal; 58.4% in the test with ACHN renal; 70.8% with CAKI-1 renal; 84.7% in the test on A498 renal. The growth with CCRF-CEM leukemia was 48.3%; in the test on MOLT-4 leukemia it was 75.5%.
On to `Cc1cc2oc(=O)cc(CP(=O)(O)O)c2cc1O`, for which the growth in the test with HCT-15 colon was 96%; in the test on HT29 colon, 106%; in the test with SNB-75 CNS, 75.3%; in the test on SNB-19 CNS, 93.6%; in the test with U251 CNS, 98.5%; in the test with PC-3 prostate, 94.9%. Further, the growth with SK-MEL-5 melanoma was 99.2%; in the test on UACC-62 melanoma it was 90.7%; in the test with LOX IMVI melanoma, 98.7%; in the test with SK-MEL-28 melanoma, 98.4%; in the test on SK-MEL-2 melanoma it was 102%; in the test with EKVX NSCLC it was 97.1%. The growth was 93.5% in the test on SN12C renal; 70.4% in the test with UO-31 renal; 107% with TK-10 renal; 101% with ACHN renal; 90.9% with CAKI-1 renal; 80.8% in the test on A498 renal. Besides, the figures for the growth with CCRF-CEM leukemia and in the test with MOLT-4 leukemia were 103% and 104%, respectively.
In the case of `CCOC(=O)NN1CC(O)=C(c2nc(-c3ccc(Br)cc3)cs2)C1=N`, the growth was 115% with HCT-15 colon; 108% with HT29 colon; 101% in the test with SNB-75 CNS; 98.7% in the test on SNB-19 CNS; 113% in the test on U251 CNS; 85.2% with PC-3 prostate. Moreover, the growth with SK-MEL-5 melanoma was 103%; in the test with UACC-62 melanoma, 110%; with LOX IMVI melanoma it was 106%; in the test with SK-MEL-28 melanoma, 113%; in the test on SK-MEL-2 melanoma, 128%; with EKVX NSCLC, 104%. The growth in the test on SN12C renal was 161%; with UO-31 renal, 87%; in the test with TK-10 renal, 116%; in the test with ACHN renal, 111%; with CAKI-1 renal, 92.9%; with A498 renal it was 93.4%. Further, the figures for the growth with CCRF-CEM leukemia and with MOLT-4 leukemia were 86.2% and 75.9%, respectively.
`CC(=O)c1c(Nc2ccc(F)c(F)c2F)[nH]c2c(F)cc(F)cc2c1=O`: the growth in the test with HCT-15 colon was 4.32% (active); with HT29 colon, 3.62% (active); with SNB-75 CNS, -14.8% (active); in the test with SNB-19 CNS, 22%; in the test on U251 CNS, 0.133% (active); with PC-3 prostate, 4.75% (active). Besides, the growth with SK-MEL-5 melanoma is -75.8% (active); with UACC-62 melanoma, -27.9% (active); in the test on LOX IMVI melanoma, 5.66% (active); with SK-MEL-28 melanoma, 4.71% (active); in the test on SK-MEL-2 melanoma, -52.6% (active); with EKVX NSCLC, 9.73% (active). Besides, the growth in the test on SN12C renal was 1.04% (active); in the test with UO-31 renal, 4.44% (active); in the test with TK-10 renal it was 12.7%; in the test with ACHN renal it was 0.167% (active); with CAKI-1 renal, -10.4% (active); in the test on A498 renal, -33.4% (active). Also, the growth was 6.3% (active) in the test on CCRF-CEM leukemia and -3.98% (active) in the test with MOLT-4 leukemia.
Regarding `Nc1nc(C(=O)N/N=C/c2ccc(N3CCOCC3)cc2)nn1-c1ccc(S(N)(=O)=O)cc1`, the growth in the test with HCT-15 colon is 108%; in the test on HT29 colon it was 106%; in the test on SNB-75 CNS, 83%; in the test with SNB-19 CNS, 102%; in the test on U251 CNS it was 98.3%; in the test with PC-3 prostate it was 101%. For the same compound, the growth with SK-MEL-5 melanoma was 102%; with UACC-62 melanoma it was 102%; in the test with LOX IMVI melanoma, 97.4%; with SK-MEL-28 melanoma, 117%; with SK-MEL-2 melanoma, 104%; with EKVX NSCLC, 101%. The growth was 103% in the test with SN12C renal; 85.4% with UO-31 renal; 94.4% in the test on TK-10 renal; 109% with ACHN renal; 89.8% with CAKI-1 renal; 107% in the test on A498 renal. The growth in the test on CCRF-CEM leukemia is 112%; in the test on MOLT-4 leukemia, 123%.
